# Test results taken from the supplement of paper PMC8728848.
# Many of the other results were omitted from the sample, so the strongest signals are more common in it than they were.
# B1: EULS2 M2 (Oryza sativa) (protein)
# chain: MVYCRANPNYAMTARNGAVVLAPANPKDEYQHWIKDMRWSTSIKDEEGYPAFALVNKATGQAIKHSLGQSHPVRLVPYNPEVMDESVLWTESRDVGNGFRCIRMVNNIYLNFDAFHGDKYHGGVRDGTDIVLWKLCEGDSQRWKIQPYYILEQKLISEEDLNSAVDHHHHHH
# Assays:
# Experiment in all cases: glycan array binding signal (z-score within array); higher = stronger binding
# Settings in all cases: glycan notation: IUPAC condensed, linker removed
# Gal6P(b1-4)GlcNAc = biological target: Gal6P(b1-4)GlcNAc
# Procedure, shortened: (§1)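 Arrays were curated from the Consortium for Functional Glycomics database, 3228 in total, and kept only where the protein sequence was available. Binding is expressed as a within-array Z-score. This score was averaged across arrays of the same protein sequence at different concentrations or buffers and across linkers, and negative values can be read as non-binding.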
# Gal6S(b1-3)GlcNAc6S = biological target: Gal6S(b1-3)GlcNAc6S
# Procedure, shortened: as §1
# Gal6S(b1-4)Glc6S = biological target: Gal6S(b1-4)Glc6S
# Procedure, shortened: as §1
# Gal6S(b1-4)GlcNAc6S = biological target: Gal6S(b1-4)GlcNAc6S
# Procedure, shortened: as §1
# [1] = biological target: GalNAc(b1-3)Gal(a1-6)Gal(b1-4)Glc
# Procedure, shortened: as §1
# GalNAc3S(b1-4)GlcNAc3S = biological target: GalNAc3S(b1-4)GlcNAc3S
# Procedure, shortened: as §1
# [2] = biological target: Glc(a1-4)Glc(a1-4)Glc(a1-4)Glc
# Procedure, shortened: as §1
# [3] = biological target: Glc(a1-6)Glc(a1-6)Glc(a1-6)Glc
# Procedure, shortened: as §1
# GlcA(b1-6)Gal = biological target: GlcA(b1-6)Gal
# Procedure, shortened: as §1
# GlcNAc(b1-3)Gal = biological target: GlcNAc(b1-3)Gal
# Procedure, shortened: as §1
# [4] = biological target: GlcNAc(b1-3)Gal(b1-4)GlcNAc(b1-2)Man(a1-3)[GlcNAc(b1-3)Gal(b1-4)GlcNAc(b1-2)Man(a1-6)]Man(b1-4)GlcNAc(b1-4)GlcNAc
# Procedure, shortened: as §1
# [5] = biological target: GlcNAc(b1-3)Gal(b1-4)GlcNAc(b1-3)Gal(b1-4)GlcNAc(b1-2)Man(a1-3)[GlcNAc(b1-3)Gal(b1-4)GlcNAc(b1-3)Gal(b1-4)GlcNAc(b1-2)Man(a1-6)]Man(b1-4)GlcNAc(b1-4)GlcNAc
# Procedure, shortened: as §1
# [6] = biological target: GlcNAc(b1-3)Gal(b1-4)GlcNAc(b1-6)[GlcNAc(b1-3)]Gal(b1-4)GlcNAc
# Procedure, shortened: as §1
# [7] = biological target: Man(a1-2)Man(a1-2)Man(a1-3)Man
# Procedure, shortened: as §1
# [8] = biological target: Man(a1-3)[Man(a1-6)]Man(a1-6)[Man(a1-3)]Man
# Procedure, shortened: as §1
# [9] = biological target: Man(a1-3)[Man(a1-6)]Man(a1-6)[Man(a1-3)]Man(b1-4)GlcNAc(b1-4)GlcNAc
# Procedure, shortened: as §1
# [10] = biological target: Man(a1-3)[Man(a1-6)]Man(b1-4)GlcNAc(b1-4)[Fuc(a1-6)]GlcNAc
# Procedure, shortened: as §1
# Man(a1-6)Man = biological target: Man(a1-6)Man
# Procedure, shortened: as §1
# [11] = biological target: Neu5Ac(a2-3)Gal(b1-3)[Fuc(a1-4)]GlcNAc(b1-3)Gal(b1-3)[Fuc(a1-4)]GlcNAc
# Procedure, shortened: as §1
# [12] = biological target: Neu5Ac(a2-3)Gal(b1-3)[Fuc(a1-4)]GlcNAc(b1-3)Gal(b1-4)[Fuc(a1-3)]GlcNAc
# Procedure, shortened: as §1
# [13] = biological target: Neu5Ac(a2-3)Gal(b1-4)GlcNAc(b1-2)Man(a1-3)[Neu5Ac(a2-3)Gal(b1-4)GlcNAc(b1-2)Man(a1-6)]Man(b1-4)GlcNAc(b1-4)[Fuc(a1-6)]GlcNAc
# Procedure, shortened: as §1
# [14] = biological target: Neu5Ac(a2-3)Gal(b1-4)GlcNAc(b1-3)Gal(b1-4)GlcNAc(b1-3)Gal(b1-4)GlcNAc(b1-2)Man(a1-3)[Neu5Ac(a2-3)Gal(b1-4)GlcNAc(b1-3)Gal(b1-4)GlcNAc(b1-3)Gal(b1-4)GlcNAc(b1-2)Man(a1-6)]GalNAc
# Procedure, shortened: as §1
# [15] = biological target: Neu5Ac(a2-3)Gal(b1-4)GlcNAc(b1-3)Gal(b1-4)[Fuc(a1-3)]GlcNAc
# Procedure, shortened: as §1
# [16] = biological target: Neu5Ac(a2-3)Gal6S(b1-4)GlcNAc
# Procedure, shortened: as §1
# [17] = biological target: Neu5Ac(a2-6)Gal(b1-4)GlcNAc(b1-3)Gal(b1-4)GlcNAc(b1-3)Gal(b1-4)GlcNAc(b1-2)Man(a1-3)[Neu5Ac(a2-6)Gal(b1-4)GlcNAc(b1-3)Gal(b1-4)GlcNAc(b1-3)Gal(b1-4)GlcNAc(b1-2)Man(a1-6)]GalNAc
# Procedure, shortened: as §1
# [18] = biological target: Neu5Ac(a2-6)Gal(b1-4)GlcNAc(b1-3)Gal(b1-4)[Fuc(a1-3)]GlcNAc(b1-3)Gal(b1-4)[Fuc(a1-3)]GlcNAc
# Procedure, shortened: as §1
# [19] = biological target: Neu5Ac(a2-6)Gal(b1-4)GlcNAc6S
# Procedure, shortened: as §1
# [20] = biological target: Neu5Gc(a2-3)Gal(b1-4)GlcNAc(b1-3)Gal(b1-4)GlcNAc(b1-2)Man(a1-3)[Neu5Gc(a2-3)Gal(b1-4)GlcNAc(b1-3)Gal(b1-4)GlcNAc(b1-2)Man(a1-6)]Man(b1-4)GlcNAc(b1-4)GlcNAc
# Procedure, shortened: as §1
binder,measurement,setting,value
B1,glycan array binding signal (z-score),Gal6P(b1-4)GlcNAc,-0.418
same,glycan array binding signal (z-score),Gal6S(b1-3)GlcNAc6S,4.18
same,glycan array binding signal (z-score),Gal6S(b1-4)Glc6S,4.74
same,glycan array binding signal (z-score),Gal6S(b1-4)GlcNAc6S,2.72
same,glycan array binding signal (z-score),[1],0.855
same,glycan array binding signal (z-score),GalNAc3S(b1-4)GlcNAc3S,0.228
same,glycan array binding signal (z-score),[2],-0.217
same,glycan array binding signal (z-score),[3],-0.066
same,glycan array binding signal (z-score),GlcA(b1-6)Gal,0.412
same,glycan array binding signal (z-score),GlcNAc(b1-3)Gal,-0.404
same,glycan array binding signal (z-score),[4],-0.176
same,glycan array binding signal (z-score),[5],0.163
same,glycan array binding signal (z-score),[6],-0.388
same,glycan array binding signal (z-score),[7],-0.332
same,glycan array binding signal (z-score),[8],7.3
same,glycan array binding signal (z-score),[9],3.29
same,glycan array binding signal (z-score),[10],0.966
same,glycan array binding signal (z-score),Man(a1-6)Man,5.83
same,glycan array binding signal (z-score),[11],0.084
same,glycan array binding signal (z-score),[12],-0.548
same,glycan array binding signal (z-score),[13],-0.323
same,glycan array binding signal (z-score),[14],-0.26
same,glycan array binding signal (z-score),[15],-0.328
same,glycan array binding signal (z-score),[16],-0.449
same,glycan array binding signal (z-score),[17],0.058
same,glycan array binding signal (z-score),[18],-0.268
same,glycan array binding signal (z-score),[19],-0.389
same,glycan array binding signal (z-score),[20],0.09
